Here are results for 35 molecules from PubChem BioAssay (NCI).

The panel holds about 83,000 compounds, 20% with a hit somewhere; the sample as a whole holds those more often.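 Cells were grown in 96-well plates and exposed to the test compound at a single concentration for 48 hours; results are reported as percent growth, with values below 10 considered active.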 Active and inactive are the calls of the source.

The test system of the assay is CAKI-1 renal. Description: NCI-60 one-dose screen, 48 h (100 = growth as untreated, 0 = no growth, -100 = all killed). Particulars: 10 µM unless noted.
Take `C#C[C@]1(O)CC[C@H]2[C@@H]3CC=C4c5sc(N(C)c6ccccc6)nc5CC[C@]4(C)[C@H]3CC[C@@]21C`: the growth is 92.3% (inactive). With `CC(=O)c1c([Si](C)(C)C)c2cc(C#N)ccn2c1C(=O)c1ccc(Br)cc1`, the growth was 52% (inactive). On to `O=C(CSc1nc2ccccc2c(=O)n1-c1ccc(Cl)c(Cl)c1)Nc1ccc(S(=O)(=O)Nc2ccc(Cl)nn2)cc1`, for which the growth is 82.1% (inactive).

Take `C#CCN(C)CCCOc1ccc(NCc2ccc(/C=C/C(=O)NO)cc2)cc1Cl`: the growth is -35.9% (active). With `O=C(NNc1nc2cc(F)cc(F)c2n2cccc12)c1cccnn1` the figure was 12.4% (inactive). Turning to `COc1ccc(/C(=N\NC(N)=S)c2ccc(Cl)cc2)cc1OC`, the growth was 31.2% (inactive). In the case of `COc1ccc(-c2c(C(N)=O)c(N)n(Cc3nc4ccccc4[nH]3)c(=O)c2C#N)c(OC)c1`, the growth is 78.9% (inactive).

As for `Cc1cc(Br)ccc1-n1cc(C#N)c(N)c1C(=O)c1ccc(Br)cc1`, the growth is 91.6% (inactive). With `CN1CCN(Cc2ccc(NC(=O)c3cncc(C#Cc4cnc(N)nc4)c3)cc2C(F)(F)F)CC1` the figure was 0.371% (active); with `CCOC(=O)c1c(NC(=O)c2ccc(C(F)(F)F)cc2)sc2c3c(ccc12)OCN(C)C3`, -23.9% (active); with `O=C1CSC(c2cn(-c3ccccc3)nc2-c2ccc(Cl)cc2)N1c1ccccc1` (stereo not given), 92.3% (inactive). Turning to `COc1ccc(-c2c3c(cn2Cc2cccc(OC)c2)-c2oncc2CCC3)cc1`, the growth is 76.1% (inactive).

For the molecule `C#C[C@]1(O)CC[C@H]2[C@@H]3CC=C4c5sc(Nc6ccc(C)cn6)nc5CC[C@]4(C)[C@H]3CC[C@@]21C`, the growth is -74.1% (active). For `CCCCCCOC(=O)c1cc(-c2ccc(F)cc2)nc2ccccc12`, the growth is 90.3% (inactive). On to `CN1CCN(c2ccc(Nc3nc(NCCNS(=O)(=O)c4ccccc4)c4sccc4n3)cc2)CC1`, for which the growth was 76.4% (inactive). With `CN1CCN(Cc2ccc(NC(=O)c3cncc(C#Cc4cnc5ccc(O[C@@H]6CCOC6)nn45)c3)cc2C(F)(F)F)CC1` the figure was -96.8% (active). With `CC(C)(C)Nc1nc2c(OCCc3ccccc3)cccn2c1-c1ccc([N+](=O)[O-])cc1`, the growth was 43.3% (inactive). With `N#Cc1c(-c2cccs2)cc(-c2cnccn2)nc1SCC(=O)N/N=C/c1ccc(Cl)cc1`, the growth is 90.8% (inactive). Take `CN(C)CCCOc1ccc(C(=C(c2ccccc2)C2CCCC2)c2ccc(OCCCN(C)C)cc2)cc1`: the growth is -79.3% (active).

For `N#Cc1nc(-c2ccc(Cl)cc2)oc1N1CCC(S(=O)(=O)N2CCOCC2)CC1`, the growth is 89.7% (inactive). With `CC(=O)C1=C(C)NC(NNc2ccccc2)=NC1c1ccc([N+](=O)[O-])cc1` (stereo not given), the growth was 43.3% (inactive). As for `COC(=O)c1ccc(NC2=C(Cl)C(=O)C(C)=C(C)C2=O)cc1`, the growth is 43.3% (inactive).

For `C=C(C=O)[C@@H]1CC[C@]2(C(=O)O)CC[C@]3(C)C(CC[C@@H]4[C@@](C)(CCC#N)[C@H](C(=C)C=O)CC[C@]43C)[C@@H]12` (stereo not given in full), the growth is 17.8% (inactive). `CCOC(=O)C1=C(C)NC(C)=C(C(=O)OC(C)C)C1c1cccc(C#N)c1` (stereo not given): the growth is 84.7% (inactive). With `CC1(C)CC[C@]23CC[C@]4(C)[C@H](CC[C@@H]5[C@@]6(C)CC[C@H](NCO)C(C)(C)[C@@H]6CC[C@]54C)[C@H]2[C@H]1OC3` the figure was 29.3% (inactive); with `COc1ccc(C(=NNS(=O)(=O)c2ccc(C)cc2)c2ccccc2)cc1OC`, 80.7% (inactive); with `COc1cccc2c1C=CC1(O2)Oc2cccc(OC)c2C=C1C` (stereo not given), 29.2% (inactive). As to `Cc1csc(/N=C(N)/N=C(\N)c2cccnc2)n1`, the growth was 60.1% (inactive). With `Cc1ccc(/C=N/Nc2nc(Nc3ccccc3)nc(Nc3ccc(S(N)(=O)=O)cc3)n2)cc1` the figure was 61% (inactive); with `CCCC[n+]1ccc(SCC(=O)n2ccc3ccccc32)c2ccccc21`, 81.9% (inactive). With `O=[N+]([O-])c1ccc(NC(=S)NNC(=S)Nc2ccc(Br)cc2)cc1` the figure was 75.6% (inactive); with `CCOP(=O)(OCC)OC[C@]12CCC(C)(C)CC1C1=CC[C@@H]3[C@@]4(C)CCCNC(C)(C)[C@@H]4CC[C@@]3(C)[C@]1(C)CC2` (stereo not given in full), 53.7% (inactive); with `CNC(=O)Nc1ccc(Nc2cc(-c3ccc(-n4cccn4)cc3)[nH]n2)c(C)c1`, 113% (inactive). Take `O=C(CCCCCCNC(=O)c1csc(Br)n1)NO`: the growth is 21% (inactive). With `NS(=O)(=O)c1ccc(Nc2nc(N/N=C/c3ccc4c(c3)OCO4)nc(Nc3ccccc3)n2)cc1` the figure was 45.4% (inactive).
